One may read the AC50 as the concentration at which the activity in the assay is half-maximal.

Molecules are shown by their SMILES. Values joined by “and” are separate entries in the source; they are usually repeats but may differ in a detail not shown here. Equal values may be shown once. Inconclusive results are not listed. A structure can be active in one record and inactive in another. Active and inactive are the calls of the source. How the source made its calls, unless noted: active means hit-call score of the fitted dose curve at least 0.9, where 1 is the maximum; inactive means score below 0.9.

The source of these data is PubChem BioAssay (EPA / NIEHS).

Experiment [1] in a line: ATG_PXRE_CIS: Attagene CIS-FACTORIAL HepG2 Assay for human Pregnane X Receptor Element (PXRE) (AID 2282957). The conditions noted are these: HepG2 Attagene CIS-FACTORIAL PXRE reporter, mRNA; actives raise or lower the signal. The method in brief: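 HepG2 cells transiently transfected with cis-element-driven multiplexed reporter units; after 24 h chemical exposure, reporter mRNA measured by RT-PCR, 6-FAM labelling, HpaI digestion and capillary electrophoresis. Bidirectional fitting relative to DMSO.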

Experiment [2] in a line: ATG_RORE_CIS: Attagene CIS-FACTORIAL HepG2 Assay for human RAR-related Orphan Receptor Element (RORE) (AID 2282959). Conditions: HepG2 Attagene cis-factorial RORE reporter, mRNA; actives raise or lower the signal. The method in brief:
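Transient MRTU transfection of human HepG2 liver cells (FuGene 6); 24 h compound exposure; TriZol RNA, oligo(dT) RT, PCR, FAM labeling, HpaI cut, CE fragment analysis. DMSO = negative control/baseline.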

A short description of experiment [3]: ATG_Sox_CIS: Attagene CIS-FACTORIAL HepG2 Assay for human SRY-box transcription factor (SOX) (AID 2282960). Conditions: HepG2 Attagene cis-factorial SOX reporter, mRNA; actives raise or lower the signal. Summed up: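 Endogenous factor activity in human liver HepG2 cells carrying transfected cis-regulated reporter units. RNA taken 24 h post-dose, reverse-transcribed, PCR-amplified and sized by capillary electrophoresis. Gain or loss of signal fitted relative to DMSO.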

The target of experiment [4] is Transcription factor Sp1 (Homo sapiens) (UniProt P08047). As to the kind of experiment: ATG_Sp1_CIS: Attagene CIS-FACTORIAL HepG2 Assay for human Specificity Protein 1 (Sp1) (AID 2282961). Conditions: HepG2 Sp1 cis-reporter transcription, actives raise or lower the signal. The method in brief:
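Transient MRTU-transfected HepG2, 24 h compound exposure. Total RNA → oligo(dT) RT → PCR of reporter → 6-FAM primer extension → HpaI digest → CE. Endpoint fitted both directions vs DMSO.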

A short description of experiment [5]: ATG_SREBP_CIS: Attagene CIS-FACTORIAL HepG2 Assay for human Sterol Regulatory Element Binding (SREBP) (AID 2282962). The conditions noted are these: HepG2 Attagene cis-factorial SREBP reporter, mRNA; actives raise or lower the signal. The method in brief:
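mRNA induction of transfected cis-promoter reporters in HepG2 cells, 24 h post-dose. Detection: RT-PCR with 6-FAM-labelled products, HpaI digest, capillary electrophoresis. DMSO served as negative control and baseline.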

For experiment [6], the target named is Signal transducer and activator of transcription 3 (Homo sapiens) (UniProt P40763). Put plainly: ATG_STAT3_CIS: Attagene CIS-FACTORIAL HepG2 Assay for human Signal Transducer and Activator of Transcription 3 (STAT3) (AID 2282963). Conditions: HepG2, Attagene cis-factorial STAT3 reporter transcription; actives raise or lower the signal. The method in brief:
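HepG2 cells transiently transfected with cis-element-driven multiple reporter transcription units; after 24 h chemical exposure, reporter mRNA measured by RT-PCR, 6-FAM primer-extension labelling, HpaI digestion and capillary electrophoresis. Bidirectional fitting versus DMSO baseline.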

Experiment [7] in a line: ATG_TA_CIS: Attagene CIS-FACTORIAL HepG2 Assay for human TA Basal Promoter (AID 2282964). The conditions noted are these: HepG2 Attagene CIS-factorial TA basal promoter reporter; actives raise or lower the signal. Summed up: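 Transient MRTU transfection of HepG2 preceded 24 h compound exposure. Reporter mRNA levels were then read by RT-PCR with capillary electrophoresis, and this background-control endpoint was fitted bidirectionally to DMSO.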

Experiment [8] is described as follows: ATG_TCF_b_cat_CIS: Attagene CIS-FACTORIAL HepG2 Assay for human T-Cell-Factor with beta-catenin (TCF/b-cat) (AID 2282965). Conditions: HepG2 TCF/beta-catenin cis-reporter transcription, actives raise or lower the signal. Summed up: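 HepG2 cells transiently transfected with multiple cis-promoter-regulated reporter transcription units, so endogenous transcription factor activity is measured. Reporter mRNA read 24 hours after dosing by RT-PCR, fluorescent labelling and capillary electrophoresis; bidirectional fitting against DMSO.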

The nature of experiment [9]: ATG_TAL_CIS: Attagene CIS-FACTORIAL HepG2 Assay for human TAL Basal Promoter (AID 2282966).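 Further: background control endpoint measuring basal TAL promoter reporter mRNA not a specific factor.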 Conditions: HepG2 Attagene cis-factorial TAL promoter reporter; actives raise or lower the signal. The method in brief: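 HepG2 cells transiently transfected with multiplexed cis-promoter reporter units, dosed 24 h. Reporter mRNA quantified by RT-PCR, 6-FAM labelling, HpaI digestion and capillary electrophoresis; TAL basal promoter serves as background control, fitted bidirectionally versus DMSO.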

The nature of experiment [10]: ATG_TGFb_CIS: Attagene CIS-FACTORIAL HepG2 Assay for human Transforming Growth Factor (TGF) (AID 2282967). Conditions: HepG2 Attagene CIS TGFb reporter, mRNA transcription; actives raise or lower the signal. The method in brief: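 After a 24-hour incubation with compound, transfected HepG2 cells were lysed for RNA; reporter cDNA was amplified, fluorescently end-labeled and separated by CE. DMSO served as baseline for bidirectional fits.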

A short description of experiment [11]: ATG_VDRE_CIS: Attagene CIS-FACTORIAL HepG2 Assay for human Vitamin D Receptor Element (VDRE) (AID 2282968). The conditions noted are these: HepG2 VDRE cis-reporter transcription, actives raise or lower the signal. Summed up:
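HepG2 cells transiently transfected with cis-element reporter units, dosed 24 h; reporter mRNA measured by RT-PCR, 6-FAM labeling, HpaI digestion and capillary electrophoresis. Activity fitted bidirectionally against DMSO baseline.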

The target of experiment [12] is Steroid hormone receptor ERR1 (Homo sapiens) (UniProt P11474). As to the kind of experiment: ATG_ERRa_TRANS: Attagene TRANS-FACTORIAL HepG2 Assay for human Estrogen-Related Receptor alpha (ERRa) (AID 2282971; active means hit-call score of the fitted dose curve at least 0.9, where 1 is the maximum). The conditions noted are these: HepG2 Attagene TRANS reporter, ERRa transactivation. Summed up:
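HepG2 cells transiently transfected with GAL4-UAS reporter units and chimeric NR-Gal4 constructs; after 24 hour compound incubation, reporter mRNA quantified by RT-PCR, fluorescent labelling and capillary electrophoresis, gain of signal versus DMSO.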

Experiment [13] addresses X-box-binding protein 1 (Homo sapiens) (UniProt P17861). As to the kind of experiment: ATG_Xbp1_CIS: Attagene CIS-FACTORIAL HepG2 Assay for human X-box Binding Protein 1 (XBP1) (AID 2282972). Conditions: HepG2 XBP1 cis-element reporter, Attagene multiplex; actives raise or lower the signal. The method in brief:
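Fluorescence-labelled cDNA fragments from reporter transcripts, separated by capillary electrophoresis, give the signal. Source: HepG2 cells transfected with promoter-driven reporter units, harvested 24 h post-dose. DMSO served as reference for bidirectional curve fitting.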

The nature of experiment [14]: ATG_M_19_TRANS: Attagene TRANS-FACTORIAL HepG2 Assay for M19 Transcription Factor (Internal Marker) (AID 2282974; active means hit-call score of the fitted dose curve at least 0.9, where 1 is the maximum). The conditions noted are these: HepG2 Attagene TRANS-FACTORIAL M19 internal marker reporter. Summed up:
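Fluorescence of 6-FAM-labelled reporter cDNA fragments, separated by capillary electrophoresis, served as the readout. These derived from HepG2 cells carrying transfected GAL4-UAS reporter units after 24 h dosing, with DMSO as negative control.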

Experiment [15] is described as follows: ATG_GAL4_TRANS: Attagene TRANS-FACTORIAL HepG2 Assay for GAL4 (Internal Marker) (AID 2282976; active means hit-call score of the fitted dose curve at least 0.9, where 1 is the maximum). Conditions: HepG2 Attagene TRANS GAL4 internal marker reporter. Summed up:
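Background-control readout: GAL4-UAS reporter transcript in transiently transfected HepG2 cells after 24 h compound exposure. Measured by RT-PCR, 6-FAM primer extension, HpaI digest and capillary electrophoresis; gain-of-signal fit versus DMSO.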

Experiment [16] deals with Estrogen-related receptor gamma (Homo sapiens) (UniProt P62508). Put plainly: ATG_ERRg_TRANS: Attagene TRANS-FACTORIAL HepG2 Assay for human Estrogen-Related Receptor gamma (ERRg) (AID 2282977; active means hit-call score of the fitted dose curve at least 0.9, where 1 is the maximum;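 further: hits increase reporter signal over DMSO so potencies reflect activators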). Conditions: HepG2 Attagene TRANS reporter, ERRg transactivation. The method in brief: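 Transient HepG2 transfectants, 24 h compound exposure, GAL4-UAS reporter mRNA by RT-PCR/6-FAM labelling/capillary electrophoresis; positive direction vs DMSO.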
Sequence of Estrogen-related receptor gamma (Homo sapiens) (P62508 whole entry, looked up, the tested form may be a part): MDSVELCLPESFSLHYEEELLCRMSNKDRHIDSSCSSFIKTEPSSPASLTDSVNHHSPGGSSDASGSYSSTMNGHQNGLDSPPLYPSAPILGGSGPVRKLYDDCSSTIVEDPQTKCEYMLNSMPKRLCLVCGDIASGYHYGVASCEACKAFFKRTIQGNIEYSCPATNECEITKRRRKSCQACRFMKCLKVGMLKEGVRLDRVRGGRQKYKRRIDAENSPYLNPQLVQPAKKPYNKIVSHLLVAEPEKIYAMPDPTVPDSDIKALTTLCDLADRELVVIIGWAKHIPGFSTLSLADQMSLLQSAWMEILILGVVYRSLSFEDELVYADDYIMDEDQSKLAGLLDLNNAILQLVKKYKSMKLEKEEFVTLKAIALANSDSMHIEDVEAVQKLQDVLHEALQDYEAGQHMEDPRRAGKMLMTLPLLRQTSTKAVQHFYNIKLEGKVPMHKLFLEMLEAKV

In experiment [17] the target is Glucocorticoid receptor (Homo sapiens) (UniProt P04150). Put plainly: ATG_GR_TRANS: Attagene TRANS-FACTORIAL HepG2 Assay for human Glucocorticoid Receptor (GR) (AID 2282978; active means hit-call score of the fitted dose curve at least 0.9, where 1 is the maximum;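 further: activators score as hits since higher reporter transcript over DMSO is fitted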). The conditions noted are these: HepG2 Attagene TRANS GR reporter, mRNA transcription. Summed up: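 Fluorescent capillary-electrophoresis quantitation of reporter mRNA is the readout, taken 24 h after dosing human HepG2 cells carrying transiently transfected GAL4-UAS reporter units activated by chimeric NR-GAL4 fusions; activity scored as induction over DMSO.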
Sequence of Glucocorticoid receptor (Homo sapiens) (P04150 whole entry, looked up, the tested form may be a part): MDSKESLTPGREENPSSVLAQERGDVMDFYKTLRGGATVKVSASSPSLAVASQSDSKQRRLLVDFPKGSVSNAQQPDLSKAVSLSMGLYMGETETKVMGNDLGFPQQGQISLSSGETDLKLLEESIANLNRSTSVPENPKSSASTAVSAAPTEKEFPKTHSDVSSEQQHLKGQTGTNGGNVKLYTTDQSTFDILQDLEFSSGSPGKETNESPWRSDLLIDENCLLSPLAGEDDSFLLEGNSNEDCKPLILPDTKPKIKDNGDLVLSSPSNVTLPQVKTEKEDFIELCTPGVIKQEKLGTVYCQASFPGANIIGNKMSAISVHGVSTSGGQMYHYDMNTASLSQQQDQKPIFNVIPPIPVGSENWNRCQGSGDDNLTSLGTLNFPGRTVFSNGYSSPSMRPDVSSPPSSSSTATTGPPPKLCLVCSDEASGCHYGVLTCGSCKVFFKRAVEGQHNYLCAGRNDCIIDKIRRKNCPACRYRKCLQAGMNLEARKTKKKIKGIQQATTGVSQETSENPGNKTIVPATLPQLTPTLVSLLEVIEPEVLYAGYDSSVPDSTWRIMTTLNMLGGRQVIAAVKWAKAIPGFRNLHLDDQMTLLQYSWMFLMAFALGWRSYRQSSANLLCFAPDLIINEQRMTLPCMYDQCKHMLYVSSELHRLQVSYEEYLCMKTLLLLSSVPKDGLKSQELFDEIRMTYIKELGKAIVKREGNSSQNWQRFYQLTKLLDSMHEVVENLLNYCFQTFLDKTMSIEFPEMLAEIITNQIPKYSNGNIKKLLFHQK

The nature of experiment [18]: ATG_PPRE_CIS: Attagene CIS-FACTORIAL HepG2 Assay for human Peroxisome Proliferator-activated Response Element (PPRE) (AID 2282958). The conditions noted are these: HepG2 PPRE cis-element reporter, Attagene transcription factor profiling; actives raise or lower the signal. Summed up:
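HepG2, transient MRTU transfection (cis promoter elements, endogenous TFs). 24 h dosing. RNA → oligo(dT) RT → PCR → 6-FAM primer extension → HpaI digest → CE. Bidirectional fit vs DMSO.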

The target of experiment [19] is Estrogen receptor (Homo sapiens) (UniProt P03372). As to the kind of experiment: ATG_ERa_TRANS: Attagene TRANS-FACTORIAL HepG2 Assay for human Estrogen Receptor alpha (ERa) (AID 2282970; active means hit-call score of the fitted dose curve at least 0.9, where 1 is the maximum). Conditions: HepG2 Attagene TRANS ERa GAL4 reporter, mRNA. Summed up:
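HepG2 cells transiently transfected with multiplexed GAL4-UAS reporter units read out chimeric NR-Gal4 activity. After 24 h compound exposure, reporter mRNA was quantified by RT-PCR, 6-FAM labeling, HpaI digestion and capillary electrophoresis, relative to DMSO.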

In experiment [20] the target is Nuclear receptor subfamily 1 group I member 3 (Homo sapiens) (UniProt Q14994). Put plainly: ATG_CAR_TRANS: Attagene TRANS-FACTORIAL HepG2 Assay for human Constitutive Androstane Receptor (CAR) (AID 2282969; active means hit-call score of the fitted dose curve at least 0.9, where 1 is the maximum;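 further: activators raise reporter mRNA above DMSO so AC50 marks induction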). The conditions noted are these: HepG2 Attagene TRANS-FACTORIAL CAR reporter. The method in brief: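 HepG2 cells transiently transfected with multiplexed GAL4-UAS reporter units expressing chimeric NR-Gal4 proteins; compound exposure 24 h. Reporter mRNA measured by RT-PCR, 6-FAM labelling, HpaI digestion and capillary electrophoresis; gain-of-signal fitted against DMSO baseline.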
Sequence of Nuclear receptor subfamily 1 group I member 3 (Homo sapiens) (Q14994 whole entry, looked up, the tested form may be a part): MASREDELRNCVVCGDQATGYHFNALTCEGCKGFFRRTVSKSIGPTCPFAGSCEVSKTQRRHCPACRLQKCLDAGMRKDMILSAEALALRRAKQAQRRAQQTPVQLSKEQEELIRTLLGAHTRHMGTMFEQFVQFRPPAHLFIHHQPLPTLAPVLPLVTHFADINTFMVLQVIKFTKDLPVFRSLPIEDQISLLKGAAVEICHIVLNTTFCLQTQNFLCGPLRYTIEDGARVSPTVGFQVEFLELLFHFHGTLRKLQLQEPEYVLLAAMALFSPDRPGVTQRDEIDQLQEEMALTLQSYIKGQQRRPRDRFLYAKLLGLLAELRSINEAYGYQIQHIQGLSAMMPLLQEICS

Sequence of Signal transducer and activator of transcription 3 (Homo sapiens) (P40763 whole entry, looked up): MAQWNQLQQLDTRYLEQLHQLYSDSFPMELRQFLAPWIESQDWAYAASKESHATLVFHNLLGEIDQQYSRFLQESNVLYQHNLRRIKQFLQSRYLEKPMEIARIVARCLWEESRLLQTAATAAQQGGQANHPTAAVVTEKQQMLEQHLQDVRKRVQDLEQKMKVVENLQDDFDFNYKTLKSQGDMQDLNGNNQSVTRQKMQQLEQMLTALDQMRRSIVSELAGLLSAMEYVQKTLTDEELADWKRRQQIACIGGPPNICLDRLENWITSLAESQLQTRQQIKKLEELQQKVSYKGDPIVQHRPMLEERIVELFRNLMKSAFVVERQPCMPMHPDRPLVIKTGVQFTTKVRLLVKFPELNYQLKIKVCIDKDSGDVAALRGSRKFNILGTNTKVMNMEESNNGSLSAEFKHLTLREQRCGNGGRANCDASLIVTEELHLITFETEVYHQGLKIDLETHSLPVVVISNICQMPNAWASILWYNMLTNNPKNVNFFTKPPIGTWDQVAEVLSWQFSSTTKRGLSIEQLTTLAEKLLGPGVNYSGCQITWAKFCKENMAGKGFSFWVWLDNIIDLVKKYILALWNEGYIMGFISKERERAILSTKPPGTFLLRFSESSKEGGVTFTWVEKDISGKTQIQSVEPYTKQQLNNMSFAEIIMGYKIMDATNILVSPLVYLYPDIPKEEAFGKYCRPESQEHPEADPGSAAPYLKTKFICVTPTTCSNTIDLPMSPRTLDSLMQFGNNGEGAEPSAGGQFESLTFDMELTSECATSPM
Sequence of Steroid hormone receptor ERR1 (Homo sapiens) (P11474 whole entry, looked up, the tested form may be a part): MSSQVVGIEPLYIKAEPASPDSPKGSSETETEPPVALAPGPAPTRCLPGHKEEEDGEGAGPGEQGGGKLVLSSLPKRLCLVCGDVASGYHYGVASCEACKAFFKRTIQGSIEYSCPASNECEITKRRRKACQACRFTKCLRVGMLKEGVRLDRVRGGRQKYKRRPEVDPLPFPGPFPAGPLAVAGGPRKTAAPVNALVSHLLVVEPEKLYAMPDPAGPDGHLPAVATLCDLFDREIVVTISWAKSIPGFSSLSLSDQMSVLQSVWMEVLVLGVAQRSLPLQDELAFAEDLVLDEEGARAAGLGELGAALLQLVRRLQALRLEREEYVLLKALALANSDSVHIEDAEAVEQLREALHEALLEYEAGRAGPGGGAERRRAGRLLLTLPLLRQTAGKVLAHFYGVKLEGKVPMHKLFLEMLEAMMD
Sequence of Transcription factor Sp1 (Homo sapiens) (P08047 whole entry, looked up): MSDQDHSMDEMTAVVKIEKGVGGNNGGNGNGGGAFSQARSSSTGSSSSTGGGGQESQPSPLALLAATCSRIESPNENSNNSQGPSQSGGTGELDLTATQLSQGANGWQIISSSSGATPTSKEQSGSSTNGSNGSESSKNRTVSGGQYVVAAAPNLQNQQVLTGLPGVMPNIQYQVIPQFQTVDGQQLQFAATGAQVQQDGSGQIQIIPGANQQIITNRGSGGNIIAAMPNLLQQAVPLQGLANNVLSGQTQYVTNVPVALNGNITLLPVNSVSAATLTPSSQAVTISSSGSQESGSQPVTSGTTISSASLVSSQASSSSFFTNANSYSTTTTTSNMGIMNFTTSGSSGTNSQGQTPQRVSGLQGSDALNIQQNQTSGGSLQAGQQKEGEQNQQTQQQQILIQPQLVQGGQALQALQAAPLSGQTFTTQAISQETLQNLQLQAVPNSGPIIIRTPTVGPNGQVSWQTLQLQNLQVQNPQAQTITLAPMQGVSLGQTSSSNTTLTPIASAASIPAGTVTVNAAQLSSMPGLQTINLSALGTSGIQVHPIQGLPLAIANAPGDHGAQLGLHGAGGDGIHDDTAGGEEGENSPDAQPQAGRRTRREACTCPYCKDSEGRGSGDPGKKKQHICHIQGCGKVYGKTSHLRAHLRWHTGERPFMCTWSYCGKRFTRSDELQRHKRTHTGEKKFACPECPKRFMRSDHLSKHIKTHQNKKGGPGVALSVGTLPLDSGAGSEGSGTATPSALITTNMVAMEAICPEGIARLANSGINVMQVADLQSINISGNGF
Sequence of X-box-binding protein 1 (Homo sapiens) (P17861 whole entry, looked up, the tested form may be a part): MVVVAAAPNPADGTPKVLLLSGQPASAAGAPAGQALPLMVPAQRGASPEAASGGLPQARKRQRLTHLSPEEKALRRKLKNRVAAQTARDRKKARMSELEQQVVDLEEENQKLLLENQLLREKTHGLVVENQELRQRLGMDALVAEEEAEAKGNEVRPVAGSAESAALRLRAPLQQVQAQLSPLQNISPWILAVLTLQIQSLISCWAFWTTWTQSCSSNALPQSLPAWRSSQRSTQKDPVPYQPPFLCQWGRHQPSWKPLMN
Sequence of Estrogen receptor (Homo sapiens) (P03372 whole entry, looked up, the tested form may be a part): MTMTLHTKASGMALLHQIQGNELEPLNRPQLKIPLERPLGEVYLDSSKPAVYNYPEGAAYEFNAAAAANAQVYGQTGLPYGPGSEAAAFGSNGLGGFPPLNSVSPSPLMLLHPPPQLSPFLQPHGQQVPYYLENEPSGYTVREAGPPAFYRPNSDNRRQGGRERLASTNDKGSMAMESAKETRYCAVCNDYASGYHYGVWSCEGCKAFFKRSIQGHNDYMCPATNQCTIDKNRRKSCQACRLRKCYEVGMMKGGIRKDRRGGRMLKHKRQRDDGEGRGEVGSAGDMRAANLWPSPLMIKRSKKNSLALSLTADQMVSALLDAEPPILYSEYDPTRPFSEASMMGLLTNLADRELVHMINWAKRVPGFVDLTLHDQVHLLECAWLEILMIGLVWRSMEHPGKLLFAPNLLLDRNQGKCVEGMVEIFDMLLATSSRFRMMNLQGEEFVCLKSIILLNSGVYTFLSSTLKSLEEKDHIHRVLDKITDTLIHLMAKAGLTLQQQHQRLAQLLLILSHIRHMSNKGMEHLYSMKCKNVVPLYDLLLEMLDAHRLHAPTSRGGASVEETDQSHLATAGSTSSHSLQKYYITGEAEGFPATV

Take `O=C(NO)c1ccccc1`: the molecule was classed as inactive in experiment [1], in experiment [2], in [3], in [4], in [5] and in experiment [6]. The outcome in [7], in experiment [10], in experiment [11], in experiment [12], in [13] and in experiment [14] was inactive. The outcome in [15], in experiment [16] and in [17] was inactive. Further, the AC50 in experiment [7] was 76.7 µM (active); in experiment [8], 18.9 µM (active) [middle of 4 runs]; in [9] it was 75.5 µM (active) [middle of 4 runs]; in experiment [10], 27.5 µM (active) and 26.7 µM (active).

Take `CCCCCCCCCCCCOC(=O)c1cc(O)c(O)c(O)c1`: the AC50 is 2.94 µM (active) in experiment [1], 2.85 µM (active) in experiment [5], 11.1 µM (active) in experiment [19] and 11.1 µM (active) in [13]. In addition, the call in experiment [18], in experiment [2], in [3], in experiment [6], in experiment [7] and in [9] was inactive. Further, the molecule was called inactive in [10], in experiment [11], in [14] and in [17].

As to `CC(C)CCOCCC(C)C`, the result in [1], in experiment [18], in experiment [2], in [3], in [5] and in [7] was inactive. In addition, the molecule was classed as inactive in experiment [8], in [9], in experiment [10], in experiment [11], in experiment [20] and in experiment [19]. Besides, the molecule was called inactive in experiment [12], in [13], in experiment [15] and in experiment [17].

For `Oc1ccc(Cc2ccccc2O)cc1`, the AC50 in [1] was 46 µM (active); in [11], 64.5 µM (active). Besides, the outcome in experiment [18], in experiment [2], in experiment [3], in experiment [6], in experiment [7] and in [8] was inactive. The result in [9], in experiment [10], in [13], in experiment [14] and in experiment [17] was inactive.
